Test results taken from PubChem BioAssay.
Active and inactive are the calls of the source.

Assays:
[1] = binders of probe aFSTL3 on microarray, primary screen, stem cell growth factor project, biochemical, small-molecule microarray, fluorescence 635/667 (AID 1064); conditions: higher = more signal;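 note: measures binding of the biotinylated anti-FSTL3 antibody to printed compounds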
[2] = binders from COS7 lysate, DM2A8 probe, primary screen, torsin A project, cell lysate, small-molecule microarray, fluorescence 635/667 (AID 1065); conditions: higher = more signal, COS7 lysate expressing mutant human TOR1A
[3] = binders of probe aFGF2 on microarray, primary screen, stem cell growth factor project, biochemical, small-molecule microarray, fluorescence 635/667 (AID 1067); conditions: higher = more signal;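 note: measures binding of biotinylated aFGF2 protein to printed compounds on slides; z-score merges feature fluorescence and signal-to-noise across triplicate slides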
[4] = binders of probe aFGF10 on microarray, primary screen, stem cell growth factor project, biochemical, small-molecule microarray, fluorescence 635/667 (AID 1071); conditions: higher = more signal;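 note: score merges 667 nm spot intensity and signal to noise from triplicate slides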
[5] = target: Neurogenic locus notch homolog protein 2 (Homo sapiens) (UniProt Q04721); assay: Notch2 binders on small-molecule microarrays, primary screen, biochemical, small-molecule microarray, 635 nm fluorescence, stem cell growth factors (AID 1073); conditions: Notch2 binding, higher = more signal
[6] = target: Pro-neuregulin-1, membrane-bound isoform (Homo sapiens) (UniProt Q02297); assay: NRG1 binders on small-molecule microarrays, primary screen, psychiatric disease protein project, biochemical, small-molecule microarray, fluorescence 635/667 (AID 1075); conditions: NRG1 binding, 635 nm fluorescence, higher = more signal;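 note: score combines 667 nm spot fluorescence with signal to noise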
[7] = tested on: Neuregulin-1 EGF-like domain; assay: binders of neuregulin-1 EGF-like domain, primary screen, biochemical, small-molecule microarray, 635 nm fluorescence (AID 1081); conditions: small-molecule microarray binding, higher = more signal;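 note: binding of the protein to compounds printed on small-molecule microarray slides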
[8] = FRG1 promoter luciferase signal modulators, primary screen, FRG1 inhibition for FSHD, cell-based, C2C12 myotubes, firefly/Renilla luciferase, luminescence (AID 1084); conditions: higher = more signal, called active from +8 up or from −8 down
[9] = binders of probe aFST on microarray, primary screen, stem cell growth factor project, biochemical, small-molecule microarray, fluorescence 635/667 (AID 1086); conditions: higher = more signal;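 note: score merges 667 nm fluorescence with signal-to-noise of each printed compound spot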
[10] = binders of probe aHhip on microarray, primary screen, stem cell growth factor project, biochemical, small-molecule microarray, fluorescence 635/667 (AID 1087); conditions: higher = more signal;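 note: score merges spot fluorescence at 667nm with spot signal to noise ratio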

Chain of Pro-neuregulin-1, membrane-bound isoform (Homo sapiens) (Q02297 whole entry, looked up, the tested form may be a part, canonical isoform): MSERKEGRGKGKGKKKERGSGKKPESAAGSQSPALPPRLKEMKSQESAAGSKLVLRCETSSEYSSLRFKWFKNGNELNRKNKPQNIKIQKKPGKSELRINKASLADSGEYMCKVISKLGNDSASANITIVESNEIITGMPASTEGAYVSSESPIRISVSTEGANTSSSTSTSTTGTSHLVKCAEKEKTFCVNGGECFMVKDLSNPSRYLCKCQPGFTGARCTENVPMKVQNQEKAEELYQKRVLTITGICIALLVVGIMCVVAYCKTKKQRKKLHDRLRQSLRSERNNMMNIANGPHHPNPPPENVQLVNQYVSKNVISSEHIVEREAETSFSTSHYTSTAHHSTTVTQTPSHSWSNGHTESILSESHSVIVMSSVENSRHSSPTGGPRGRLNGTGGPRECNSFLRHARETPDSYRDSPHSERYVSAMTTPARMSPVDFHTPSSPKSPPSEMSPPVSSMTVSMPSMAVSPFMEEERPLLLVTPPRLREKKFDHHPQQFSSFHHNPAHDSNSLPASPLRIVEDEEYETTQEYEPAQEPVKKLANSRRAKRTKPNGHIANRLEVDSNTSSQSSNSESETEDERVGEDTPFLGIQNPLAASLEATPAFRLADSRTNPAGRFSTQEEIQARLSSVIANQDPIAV
Chain of Neurogenic locus notch homolog protein 2 (Homo sapiens) (Q04721 whole entry, looked up, canonical isoform): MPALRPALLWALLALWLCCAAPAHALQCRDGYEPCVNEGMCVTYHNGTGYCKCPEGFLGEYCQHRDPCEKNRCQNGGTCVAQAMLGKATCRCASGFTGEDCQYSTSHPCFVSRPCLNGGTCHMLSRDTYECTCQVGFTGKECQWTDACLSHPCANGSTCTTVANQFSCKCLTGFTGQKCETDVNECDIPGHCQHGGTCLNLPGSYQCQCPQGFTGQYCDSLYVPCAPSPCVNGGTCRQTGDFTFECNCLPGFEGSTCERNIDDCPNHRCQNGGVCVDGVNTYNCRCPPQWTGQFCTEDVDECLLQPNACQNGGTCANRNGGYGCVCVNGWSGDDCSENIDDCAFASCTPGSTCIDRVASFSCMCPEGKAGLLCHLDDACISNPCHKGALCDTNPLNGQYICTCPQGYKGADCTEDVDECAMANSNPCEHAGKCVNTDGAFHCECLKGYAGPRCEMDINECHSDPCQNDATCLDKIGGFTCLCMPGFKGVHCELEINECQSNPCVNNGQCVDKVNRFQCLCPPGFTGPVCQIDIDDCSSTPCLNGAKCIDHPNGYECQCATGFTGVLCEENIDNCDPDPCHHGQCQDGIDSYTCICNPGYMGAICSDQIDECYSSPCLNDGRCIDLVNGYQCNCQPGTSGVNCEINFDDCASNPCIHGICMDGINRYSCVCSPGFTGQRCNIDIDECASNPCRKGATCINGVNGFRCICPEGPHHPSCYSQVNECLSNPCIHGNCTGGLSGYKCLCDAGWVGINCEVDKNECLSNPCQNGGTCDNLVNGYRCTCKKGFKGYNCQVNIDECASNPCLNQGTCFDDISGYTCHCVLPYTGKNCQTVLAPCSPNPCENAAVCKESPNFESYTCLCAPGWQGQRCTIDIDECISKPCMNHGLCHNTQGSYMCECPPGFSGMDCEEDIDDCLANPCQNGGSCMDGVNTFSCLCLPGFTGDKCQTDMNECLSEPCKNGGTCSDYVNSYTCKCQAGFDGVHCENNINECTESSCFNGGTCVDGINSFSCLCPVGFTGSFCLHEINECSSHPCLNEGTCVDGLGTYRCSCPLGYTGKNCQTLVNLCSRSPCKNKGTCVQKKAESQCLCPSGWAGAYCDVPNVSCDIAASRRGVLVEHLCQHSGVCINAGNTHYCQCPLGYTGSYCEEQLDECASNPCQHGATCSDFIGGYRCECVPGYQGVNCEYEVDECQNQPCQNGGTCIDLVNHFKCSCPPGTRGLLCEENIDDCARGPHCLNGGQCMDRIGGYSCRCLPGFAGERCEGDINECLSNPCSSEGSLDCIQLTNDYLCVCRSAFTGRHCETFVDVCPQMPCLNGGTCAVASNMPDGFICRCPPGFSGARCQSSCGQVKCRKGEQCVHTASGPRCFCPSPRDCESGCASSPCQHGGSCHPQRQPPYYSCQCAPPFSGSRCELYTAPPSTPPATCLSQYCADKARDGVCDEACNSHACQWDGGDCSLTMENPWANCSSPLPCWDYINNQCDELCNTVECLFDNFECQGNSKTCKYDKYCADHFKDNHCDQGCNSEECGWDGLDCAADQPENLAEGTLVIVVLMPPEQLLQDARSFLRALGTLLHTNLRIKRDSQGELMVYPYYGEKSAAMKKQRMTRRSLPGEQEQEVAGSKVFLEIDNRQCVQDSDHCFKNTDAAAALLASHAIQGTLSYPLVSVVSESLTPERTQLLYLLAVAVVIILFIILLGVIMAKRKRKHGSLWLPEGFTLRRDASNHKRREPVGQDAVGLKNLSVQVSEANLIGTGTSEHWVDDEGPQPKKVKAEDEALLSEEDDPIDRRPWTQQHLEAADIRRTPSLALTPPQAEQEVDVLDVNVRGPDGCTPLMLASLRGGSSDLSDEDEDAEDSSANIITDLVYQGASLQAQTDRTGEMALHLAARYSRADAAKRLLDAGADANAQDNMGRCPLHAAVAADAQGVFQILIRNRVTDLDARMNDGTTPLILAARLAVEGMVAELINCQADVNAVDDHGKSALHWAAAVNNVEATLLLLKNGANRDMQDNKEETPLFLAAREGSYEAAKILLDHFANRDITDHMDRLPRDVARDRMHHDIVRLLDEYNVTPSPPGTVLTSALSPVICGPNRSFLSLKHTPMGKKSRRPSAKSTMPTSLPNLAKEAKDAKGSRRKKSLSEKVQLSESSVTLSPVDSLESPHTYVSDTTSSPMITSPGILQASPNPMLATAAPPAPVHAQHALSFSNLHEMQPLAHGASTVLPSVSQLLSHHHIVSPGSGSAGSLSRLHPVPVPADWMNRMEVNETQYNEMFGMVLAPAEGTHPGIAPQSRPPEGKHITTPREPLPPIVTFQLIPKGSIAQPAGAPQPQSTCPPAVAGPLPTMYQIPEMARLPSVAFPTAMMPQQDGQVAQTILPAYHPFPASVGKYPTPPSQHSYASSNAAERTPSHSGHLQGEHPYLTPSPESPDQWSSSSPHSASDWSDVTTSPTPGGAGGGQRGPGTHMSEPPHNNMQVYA

Row | Compound | composite z-score [1] | composite z-score [2] | composite z-score [3] | composite z-score [4] | composite z-score [5] | composite z-score [6] | composite z-score [7] | z-score [8] | composite z-score [9] | composite z-score [10]
1 | CO[C@H]1O[C@H](CO)[C@@H](OC(=O)Nc2cccc(F)c2)[C@H](OC(=O)Nc2ccc3c(c2)OCO3)[C@H]1OC(=O)Nc1ccc2c(c1)OCO2 | -0.382 | 0.755 | 0.0094 | 0.358 | 0.893 | 0.958 | 1.17 | 6.24 (inactive) | -0.253 | -0.201
2 | CC(=O)NCCCC[C@@H]1NC(=O)[C@H]2C[C@@H](C(=O)NCCCCCN)[C@@H](c3cccc(OCCO)c3)N2C1=O | -0.0485 | 0.107 | 0.0661 | 0.792 | 0.831 | 1.09 | 0.581 | -0.549 (inactive) | 0.547 | 0.758
3 | COC(=O)[C@]1(Cc2ccccc2CN=[N+]=[N-])N=C(c2ccc(OCCCO)cc2)O[C@@H]1c1ccccc1 | 0.774 | -0.556 | -0.137 | -1.27 | -1.24 | 0.4 | -0.45 | -2.44 (inactive) | -0.0581 | -0.174
4 | Cc1ccc(S[C@]2(C(=O)NCC(C)C)CC(=O)N(C3CCCCC3)[C@@H]2c2ccc(CO)cc2I)cc1 | -0.25 | 0.0044 | 0.062 | 0.384 | 0.939 | 1.42 | 1.03 | -2.29 (inactive) | 0.0997 | -0.166
5 | O=c1c2ccc(Br)cc2nc(-c2ccccc2)n1Cc1cccc(O)c1 | 0.255 | 2.81 | -0.0774 | 0.556 | 0.701 | 1.81 | 1.12 | 4.59 (inactive) | 0.831 | -0.181
6 | C[N+](C)(C)CCCCNC(=O)[C@H]1C[C@H]2C(=O)NCC(=O)N2[C@H]1c1ccc(O)cc1 | -0.392 | 1.83 | -0.0466 | 1.12 | 0.943 | 0.584 | 1.38 | 0.0635 (inactive) | 0.383 | -0.156
7 | C=CCNC(=O)[C@H]1[C@@H]2C(=O)O[C@@H](c3ccccc3)[C@@H](c3ccccc3)N2[C@@H](c2ccc(OCCO)cc2)[C@]12C(=O)N(C(=O)OCCOC)c1ccc(C#CC3=CCCCC3)cc12 | -0.0822 | 0.967 | -0.0711 | 1.13 | 0.844 | 1.43 | 1.28 | -0.974 (inactive) | 0.344 | -0.0296
8 | COCCOC(=O)N1C(=O)[C@@]2(c3ccccc31)[C@H](c1ccc(OCCO)cc1)N1[C@H](c3ccccc3)[C@H](c3ccccc3)OC(=O)[C@H]1[C@@H]2C(=O)NC[C@H](O)c1ccccc1 | -0.115 | 0.537 | 0.0276 | 0.228 | 0.614 | 1.52 | 1.35 | -1.51 (inactive) | 0.576 | -0.0753
9 | CN1C(=O)C2C=CC(C(O)C3CCCCC3)N(N(c3ccccc3)c3ccccc3)C2C1=O (stereo not given) | 1.61 | -0.277 | 0.182 | -0.122 | -0.112 | 1.12 | 0.659 | -0.158 (inactive) | 0.236 | -0.183
10 | O=C1O[C@H](c2ccccc2)[C@H](c2ccccc2)N2[C@H]1[C@@H](C(=O)NC[C@H](O)c1ccccc1)[C@]1(C(=O)Nc3ccccc31)[C@H]2c1ccccc1OCCO | 0.0095 | 0.142 | -0.0024 | 0.555 | 0.0225 | 0.851 | 1.2 | -1.13 (inactive) | -0.821 | -0.445
11 | COC(=O)[C@@]1(Cc2ccc(F)cc2)[C@H]2c3cc(C(=O)N(C)C)n(Cc4ccc(C)c(F)c4F)c3C[C@H]2CN1C(=O)c1ccccc1 | 0.896 | 0.0685 | 0.0697 | 0.795 | 1.62 | 1.71 | 1.36 | 0.55 (inactive) | 0.758 | 0.177
12 | COCCOC(=O)N1C(=O)[C@@]2(c3cc(C#CCCO)ccc31)[C@H](C(=O)NC[C@H](O)c1ccccc1)[C@H]1C(=O)O[C@H](c3ccccc3)[C@H](c3ccccc3)N1[C@@H]2c1ccccc1OCCO | -0.0841 | 0.284 | -0.0048 | 0.486 | 1.48 | 0.96 | 1.31 | -0.154 (inactive) | 0.62 | -0.0994
13 | COc1ccc([Si](C)(C)[C@H]2[C@H](CC(=O)N3CCC[C@H]3CO)O[C@@]3(C(=O)N(Cc4ccc(N5C(=O)c6cccc7cccc5c67)cc4)c4ccccc43)[C@@H]2C)cc1 | -0.276 | 0.623 | -0.071 | 0.751 | 0.517 | 0.916 | 0.804 | -4.19 (inactive) | 0.361 | -0.221
14 | CC(C)N1C(=O)c2ccccc2[C@](C)(C(=O)O)[C@@H]1c1ccc(CO)cc1 | 0.513 | -0.671 | -0.0255 | -0.0804 | -0.663 | 0.752 | -0.0487 | 0.726 (inactive) | 0.112 | -0.0708
15 | COCCCNC(=O)[C@]1(Cc2ccccc2CN=[N+]=[N-])N=C(c2ccc(OCCCO)cc2)O[C@@H]1c1ccccc1CN=[N+]=[N-] | 0.726 | 0.686 | 0.256 | 1.03 | 1.25 | 1.84 | 1.15 | -1.35 (inactive) | 1.23 | 0.537
16 | C[N+](C)(C)CCCCCCNC(=O)[C@@H]1C[C@@H]2C(=O)NCC(=O)N2[C@@H]1c1cccc(OCCO)c1 | -0.419 | 0.488 | -0.125 | -0.114 | 0.033 | 0.021 | 1.22 | 4.06 (inactive) | -0.0422 | -0.34

Row | Compound | composite z-score [1] | composite z-score [2] | composite z-score [3] | composite z-score [4] | composite z-score [5] | composite z-score [6] | composite z-score [7] | z-score [8] | composite z-score [9] | composite z-score [10]
17 | COC(=O)C(CC#Cc1ccc2c(c1)[C@]1(C(=O)N2)[C@H](C(=O)N2CCc3cc(OC)c(OC)cc3C2)[C@H]2C(=O)O[C@H](c3ccccc3)[C@H](c3ccccc3)N2[C@@H]1c1ccc(OCCO)cc1)C(=O)OC | -0.295 | 1.53 | -0.145 | 0.945 | 1.54 | 1.75 | 1.31 | 0.732 (inactive) | 0.672 | 0.0373
18 | CCCCCCCCCCC(O)C1C=CC2C(=O)NC(=O)C2N1Nc1ccccn1 (stereo not given) | 0.444 | -1.14 | -0.0899 | -0.417 | 0.439 | 1 | 0.852 | 1.06 (inactive) | 0.0124 | -0.236
19 | C=CCOC(=O)[C@@H]1[C@H]2C(=O)O[C@H](c3ccccc3)[C@H](c3ccccc3)N2[C@H](c2ccc(OCCOC(=O)[C@@H]3C[C@@H]4C(=O)N5CCC[C@H]5C(=O)N4[C@@H]3c3cccc(OCCO)c3)cc2)[C@@]12C(=O)Nc1ccc(I)cc12 | -0.396 | 0.313 | -0.0927 | 0.0951 | 0.115 | 0.311 | 1.17 | 0.184 (inactive) | 0.252 | -0.236
20 | CN(C)CCCNC(=O)[C@@]1(Cc2ccccc2I)c2ccccc2C(=O)N(Cc2ccccc2Cl)[C@H]1c1ccc(CO)cc1 | 1.17 | -0.576 | 0.0516 | 0.617 | 0.0497 | 1.47 | 1.25 | -2.07 (inactive) | 0.294 | -0.181
21 | COc1ccc(CCNC(=O)[C@@H]2c3ccccc3C(=O)N(Cc3ccccc3C(F)(F)F)[C@H]2c2ccc(CO)cc2)cc1 | 0.114 | 1.02 | 0.0292 | 0.0105 | -0.354 | 1.2 | 0.472 | -0.646 (inactive) | -0.211 | -0.134
22 | C=C(C)[C@@H]1CC=C(C(O)C2C=CC3C(=O)N(C4CCCCC4)C(=O)C3N2Nc2ccc(OC)cc2)CC1 (stereo not given in full) | -0.128 | 0.103 | 0.156 | 0.594 | 1.45 | 1.2 | 1.02 | 0.0512 (inactive) | 1.32 | -0.41
23 | C[N+](C)(C)CCCC[C@@H]1NC(=O)[C@H]2C[C@@H](C(=O)NCCCCCCN)[C@@H](c3cccc(OCCO)c3)N2C1=O | 1.71 | 1.85 | 0.0852 | 0.765 | 0.791 | 1.14 | 1.49 | 0.029 (inactive) | 0.592 | 1.13
24 | CCOC(=O)C[C@H]1[C@H](OC(=O)c2ccc(C(=O)c3ccccc3)cc2)[C@@H](NC(=O)C2CCCCC2)c2cc(OCCCO)ccc2N1C(=O)Cc1ccc(OC)cc1 | 0.644 | 0.673 | 0.0007 | 0.348 | 0.376 | 0.556 | 0.207 | -1.01 (inactive) | 0.757 | 0.295
25 | COCCOC(=O)N1C(=O)[C@@]2(c3cc(C#CC4(O)CCCCCC4)ccc31)[C@H](C(=O)N1CCc3cc(OC)c(OC)cc3C1)[C@H]1C(=O)O[C@H](c3ccccc3)[C@H](c3ccccc3)N1[C@@H]2c1ccccc1OCCO | -0.0526 | 1.46 | 0.119 | 0.665 | 1.15 | 0.491 | 1.22 | -0.165 (inactive) | 1.08 | 0.623
26 | CCCC=C(CCC)[C@@H](NC(=O)Cc1ccccc1)c1ccc(C(=O)OC)cc1 | 1.22 | -0.0985 | 0.254 | 0.536 | 1.13 | 0.807 | 0.606 | -0.26 (inactive) | 0.94 | 3.03
27 | COC(=O)[C@@]1(Cc2ccc(OC)cc2)[C@H]2c3cc(C(=O)N4CCCC4)n(Cc4ccc(C)o4)c3C[C@H]2CN1C(=O)c1ccccc1 | 0.833 | -0.0673 | 0.218 | 1.15 | 1.62 | 1.83 | 0.266 | 8.22 (active) | 1.05 | -0.116
28 | Cc1ccc(S[C@]2(C(=O)O)CC(=O)N(C3CCCCC3)[C@@H]2c2ccc(CO)cc2)cc1 | -0.27 | 0.333 | -0.0943 | -0.315 | 0.555 | 1.36 | 0.962 | -1.02 (inactive) | 0.157 | 0.0496
29 | CC(C)C(CO)N1C(=O)[C@@H]2[C@H]3C(=O)OCC=C[C@H]3OC23C=CCN(CCN2CCOCC2)C(=O)[C@@H]13 (stereo not given in full) | -0.565 | -1.13 | -0.166 | -0.351 | -0.868 | 0.0853 | -0.428 | -0.0357 (inactive) | -0.525 | -0.538
30 | COCCCNC(=O)[C@@]1(Cc2ccccc2CN=[N+]=[N-])N=C(c2ccc(OCCCO)cc2)O[C@H]1c1ccccc1N=[N+]=[N-] | 0.749 | 1.06 | 0.0524 | 1.18 | 1.18 | 0.765 | 1.05 | -1.21 (inactive) | 1.27 | 0.351
31 | CC(C)C[C@@H]1NC(=O)[C@@H]2C[C@H](C(=O)NCc3ccc(F)cc3)[C@H](c3ccc(O)cc3)N2C1=O | 0.454 | 0.0392 | -0.017 | 0.0187 | 0.245 | 0.346 | 1.16 | -0.331 (inactive) | -0.512 | -0.201
32 | CCOC(=O)C1=CC[C@@H](c2ccccc2)N(S(=O)(=O)c2ccc(C)cc2)[C@H]1C=C(C)C | -0.259 | 0.644 | 0.119 | 0.831 | 1.46 | 0.944 | 0.957 | -2.39 (inactive) | 1.58 | -0.199
